Pf growth 48h = P. falciparum growth inhibition at 48 hours (one generation); P. falciparum luciferase growth in erythrocytes, 48 h; Potency, µM (doses to about 28.7 µM), inactives show at the highest dose activity change, negative = inhibition, most hits filed as inhibitors; 5.9% of 310,000 active; AID 504832; note: potency is the fitted concentration of half-maximal effect; % is set by controls: 0 for no effect and ±100 for the full control effect
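Parasite viability was followed by luminescence of a genomically integrated firefly luciferase. Cultures held 0.1% parasitemia at 2% hematocrit (final), incubated under 5% CO2 at 37 C.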
LmPK inh = LmPK (Leishmania mexicana) enzyme inhibition | purified LmPK, Kinase-Glo ATP luminescence, 1 h | Potency, µM (titrated, usually from 57.5 µM), inactives show top-dose activity change, negative = inhibition, actives largely listed as inhibitors | 0.37% of 290,000 active | AID 1721; note: potency is the fitted concentration of half-maximal effect; % is set by controls: 0 for no effect and ±100 for the full control effect
Target sequence (Q27686 whole entry, looked up): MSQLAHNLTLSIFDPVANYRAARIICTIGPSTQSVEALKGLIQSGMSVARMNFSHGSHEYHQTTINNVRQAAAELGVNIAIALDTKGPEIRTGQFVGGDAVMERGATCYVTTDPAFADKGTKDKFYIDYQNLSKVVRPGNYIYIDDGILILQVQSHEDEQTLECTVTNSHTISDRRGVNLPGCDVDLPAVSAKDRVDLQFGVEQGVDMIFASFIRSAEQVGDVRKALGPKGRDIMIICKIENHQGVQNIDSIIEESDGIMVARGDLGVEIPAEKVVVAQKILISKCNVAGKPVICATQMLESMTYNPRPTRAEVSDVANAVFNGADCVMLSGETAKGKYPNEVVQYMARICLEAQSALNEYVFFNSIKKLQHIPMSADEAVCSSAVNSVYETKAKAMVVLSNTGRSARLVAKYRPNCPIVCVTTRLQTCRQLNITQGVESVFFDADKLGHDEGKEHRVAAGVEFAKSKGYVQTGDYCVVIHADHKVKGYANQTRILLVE
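Kinase-Glo luminescence read after 1 h RT reaction of 0.1 nM LmPK with 0.5 mM PEP and 0.1 mM ADP. Activity scaled between uninhibited and enzyme-free controls.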
Shiga toxin inh = Shiga toxin inhibition. inhibition, % at 38.7 µM. Vero cells, Shiga toxin protein synthesis inhibition reporter. 9.2% of 290,000 active; in the data active = inhibition mostly above about 28%, no sharp cut-off; inactive = mostly below about 43%; note: 0% is about no effect
CHX counter = counter-screen for Shiga toxin inhibitors: cycloheximide protein synthesis inhibition; max response, %; cell reporter, cycloheximide protein synthesis inhibition counterscreen; 12% of 300,000 active; AID 2314; in the data active = max response mostly above about 13%, no sharp cut-off; inactive = mostly below about 14%; note: read at 38.3 µM for the half of the compounds with a filed dose; 0% is about no effect
Pf growth 96h = P. falciparum growth inhibition at 96 hour, primary screen for plastid delayed-death inhibitors | P. falciparum luciferase reporter growth, 96 h | Potency, µM (series often up to 28.7 µM), for inactives: top-dose activity change, negative = inhibition, actives largely listed as inhibitors | 6.9% of 320,000 active; note: potency is the fitted concentration of half-maximal effect; % is set by controls: 0 for no effect and ±100 for the full control effect
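Compounds incubated with erythrocytes infected by luciferase-expressing P. falciparum (2% hematocrit, 0.05% parasitemia final) for 96 hours, 37 C in 5% CO2. Growth inhibition scored as decreased luciferase luminescence.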
Numbers without * were called inactive. Rows were chosen to be rich in hits. Some 22% of all compounds tested hit in one or more screens of this group. Unless noted, calls come from the whole dose curve; as a rule, active = well fitted inhibition curve with a large enough effect; inconclusive = small, poorly fitted or top-dose-only effect, or another doubt; inactive = no such curve, though single readings can be large or run the other way.

How did CCCN1CCN(C(=O)c2cc(COc3ccc(F)c(F)c3)on2)CC1 do in these assays?
Pf growth 48h: 20%; LmPK inh: -2%; Shiga toxin inh: 40*; CHX counter: 29*; Pf growth 96h: 0%

How did O=C(c1ccccc1)C1CCN(C(=O)Nc2ccccc2)CC1 do in these assays?
Pf growth 48h: inconclusive; LmPK inh: 0%; Shiga toxin inh: 6; CHX counter: 16*; Pf growth 96h: 8%

What do the screens show for `Cn1c(Cn2cnc([N+](=O)[O-])n2)nnc1SCC(=O)Nc1ccccc1`?
Pf growth 48h: 14%; LmPK inh: -2%; Shiga toxin inh: -33; CHX counter: -3; Pf growth 96h: 2.9µM*

How did CN(C)/N=C/C=C1\CC/C(=C\c2ccc(Br)cc2)C1=O do in these assays?
LmPK inh: -1%; Shiga toxin inh: -4; CHX counter: 13; Pf growth 96h: -4%

How did CC(C)c1ccccc1NC(=O)COC(=O)c1cccnc1 do in these assays?
Pf growth 48h: -10%; LmPK inh: -7%; Shiga toxin inh: 2; CHX counter: -6; Pf growth 96h: 13µM*

What do the screens show for `COc1ccc2cnn(CCOc3ccccc3)c(=O)c2c1OC`?
Pf growth 48h: 159%; LmPK inh: -2%; Shiga toxin inh: 59; CHX counter: 34*; Pf growth 96h: 14%

How did C(=N\Nc1ccccc1)/c1ccc(N2CCOCC2)cc1 do in these assays?
Pf growth 48h: -26%; LmPK inh: -3%; Shiga toxin inh: 69*; CHX counter: 48*; Pf growth 96h: 106%

How did CC(C)=CCc1c(O)cc2c(c1O)C(=O)CC(c1ccc(O)cc1)O2 (stereo not given) do in these assays?
Pf growth 48h: -8%; LmPK inh: 5%; Shiga toxin inh: 29; CHX counter: 23*; Pf growth 96h: 22%

What do the screens show for `O=c1nc(N/N=C/c2c[nH]c3ccccc23)cn[nH]1`?
Pf growth 48h: 193%; LmPK inh: -22%; Shiga toxin inh: 45*; CHX counter: 40*; Pf growth 96h: 0.41µM*

How did Cc1ccc(-c2nc3ccccc3s2)cc1NC(=O)c1ccc2c(c1)OCO2 do in these assays?
Pf growth 48h: inconclusive; LmPK inh: 3%; Shiga toxin inh: 24; CHX counter: 6; Pf growth 96h: 44%

What do the screens show for `COc1cccc(Nc2nc(-c3sc(NC(=O)CC(C)C)nc3C)cs2)c1`?
Pf growth 48h: inconclusive; LmPK inh: 4%; Shiga toxin inh: 15; CHX counter: 12; Pf growth 96h: 13µM*

How did CN(C)CCCNC(=O)c1ccc(/C=N/O)nc1 do in these assays?
Pf growth 48h: -24%; LmPK inh: -4%; Shiga toxin inh: 71; CHX counter: 36*; Pf growth 96h: inactive

Results for CCOC(=O)c1c(C)[nH]c(C)c1S(=O)(=O)NCCc1ccco1 ?
Pf growth 48h: 12%; LmPK inh: 0%; Shiga toxin inh: -2; CHX counter: -2; Pf growth 96h: -17%

Results for c1ccc(CN2CCN(c3nc(-c4ccccc4)nc(-n4ccnc4)n3)CC2)cc1 ?
Pf growth 48h: 3.7µM*; LmPK inh: 3%; Shiga toxin inh: -1; CHX counter: -3; Pf growth 96h: -9%

Results for COc1cc(/C=N/N=C2/SCC(=O)N2c2ccc(O)cc2)ccc1O ?
Pf growth 48h: 31%; LmPK inh: 4%; Shiga toxin inh: 8; CHX counter: -2; Pf growth 96h: inconclusive

How did Cc1ccc(N(Cc2ccccc2)C(=O)c2ccc(C)c(S(=O)(=O)N3CCOCC3)c2)cc1 do in these assays?
Pf growth 48h: 6.6µM*; Pf growth 96h: 2.1µM*

Results for COc1ccc([N+](=O)[O-])cc1NC(=O)C(C)OC(=O)CSC(C)C(=O)Nc1cc(C)on1 (stereo not given) ?
Pf growth 48h: 6%; Pf growth 96h: 12%

Results for CCOc1ccc(N(CC(=O)NC2CCCC2)C(=O)CSc2nnc(COc3ccccc3)o2)cc1 ?
LmPK inh: 5%; Shiga toxin inh: 11; CHX counter: 2; Pf growth 96h: 7.4µM*

Results for CC(C)(C)c1nc(CN2CCOCC2)cc(CN2CCOCC2)c1O ?
LmPK inh: -1%; Shiga toxin inh: 4; CHX counter: -2; Pf growth 96h: inconclusive

Results for COc1cc(NC(=O)CNC(=O)Cn2ccc3ccccc3c2=O)cc(OC)c1OC ?
Pf growth 48h: 5%; LmPK inh: -2%; Shiga toxin inh: 13; CHX counter: -1; Pf growth 96h: inconclusive
